The text below walks through data of PubChem BioAssay (NCI).

Compounds without any hit were thinned out: in the full panel of roughly 83,000, 20% have a hit.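 Single-dose data. Exposure time 48 hours. Values below 10 considered active.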 Unmarked numbers belong to inactive results. Calls of active or inactive are those of the source.

Some test systems named below: SR leukemia; RPMI-8226 leukemia; OVCAR-8 ovarian; OVCAR-5 ovarian; OVCAR-4 ovarian; SK-OV-3 ovarian; IGROV1 ovarian; OVCAR-3 ovarian; HS 578T breast; NCI/ADR-RES ovarian.
What all share (assay): NCI-60 one-dose screen, 48 h (100 = growth as untreated, 0 = no growth, -100 = all killed)
What all share (conditions): 10 µM unless noted

As for `CC/C=C\C[C@H]1CC=C2C(=O)C=C[C@@H]2CC=CCCCC(=O)O[C@@H](CCCCC)CC=C2C(=O)C=C[C@@H]2CC=CCCCC(=O)O[C@@H](CCCCC)CC=C2C(=O)C=C[C@@H]2CC=CCCCC(=O)O[C@@H](CCCCC)CC=C2C(=O)C=C[C@@H]2CC=CCCCC(=O)O1`, the growth in the experiment with SR leukemia was 2.79% [7.9 µM] (active); in the experiment on RPMI-8226 leukemia, 0.23% [7.9 µM] (active); in the experiment with OVCAR-8 ovarian, -21.9% [7.9 µM] (active); with OVCAR-5 ovarian it was 75.1% [7.9 µM]; in the experiment with OVCAR-4 ovarian, 21.6% [7.9 µM]; with SK-OV-3 ovarian it was 73.4% [7.9 µM]. Also, the growth in the experiment on IGROV1 ovarian is 8.16% [7.9 µM] (active); with OVCAR-3 ovarian, -14% [7.9 µM] (active); with HS 578T breast it was 41.9% [7.9 µM]; in the experiment on NCI/ADR-RES ovarian, 92.6% [7.9 µM].

Consider `C=C(C)[C@@H]1CC[C@]2(C)[C@H](CC[C@@H]3[C@H]4[C@H]5OC[C@@]4(CCC5(C)C)CC[C@]32C)[C@@]1(C)CCCN`, for which the growth with SR leukemia was -0.922% (active); with RPMI-8226 leukemia, 1.46% (active); in the experiment on OVCAR-8 ovarian, 57.8%; in the experiment with OVCAR-5 ovarian, 50.6%; in the experiment on OVCAR-4 ovarian it was 70.2%; with SK-OV-3 ovarian, 104%. Besides, the growth in the experiment on IGROV1 ovarian was 54.3%; in the experiment with OVCAR-3 ovarian, 76.6%; in the experiment with HS 578T breast it was 109%; with NCI/ADR-RES ovarian, 73.8%.

Turning to `CCN(CC)c1ccc(/C=C/c2cc(C)c3ccccc3n2)cc1`, the growth with SR leukemia was 43.6%; with RPMI-8226 leukemia, 65.6%; with OVCAR-8 ovarian it was 75.1%; with OVCAR-5 ovarian it was 92.4%; in the experiment on OVCAR-4 ovarian, 82.8%; with SK-OV-3 ovarian, 57.7%. For the same compound, the growth with IGROV1 ovarian was 54.1%; in the experiment on OVCAR-3 ovarian, 37.1%; in the experiment on HS 578T breast, 93.8%; in the experiment on NCI/ADR-RES ovarian, 15.9%.

Turning to `CN(C)c1cccc2[nH]c(-c3[nH]ncc3Nc3ccnc(N)n3)nc12`, the growth was 7.64% (active) in the experiment on SR leukemia; -15.6% (active) in the experiment on RPMI-8226 leukemia; -22.7% (active) in the experiment on OVCAR-8 ovarian; -1.19% (active) in the experiment on OVCAR-5 ovarian; -11.7% (active) in the experiment with OVCAR-4 ovarian; 0.381% (active) with SK-OV-3 ovarian. Further, the growth in the experiment on IGROV1 ovarian is -11% (active); in the experiment with OVCAR-3 ovarian, -6.36% (active); in the experiment on HS 578T breast it was -13.8% (active); with NCI/ADR-RES ovarian, -1.48% (active).

With `CC[C@H](CC[C@@H](C)[C@H]1CC[C@H]2[C@@H]3/C(=C/c4cccnc4)C(=O)C4=CC(=O)CC[C@]4(C)[C@H]3CC[C@]12C)C(C)C`, the growth with SR leukemia is 62.4%; in the experiment with RPMI-8226 leukemia, 74.4%; in the experiment on OVCAR-8 ovarian, 64.5%; with OVCAR-5 ovarian, 105%; with OVCAR-4 ovarian it was 100%; in the experiment with SK-OV-3 ovarian it was 112%. The growth was 95.6% with IGROV1 ovarian, 102% in the experiment on OVCAR-3 ovarian, 107% in the experiment with HS 578T breast and 90.5% in the experiment with NCI/ADR-RES ovarian.

As for `Cc1cc(N(CCCNc2ccnc3cc(Cl)ccc23)Cc2ccco2)nc(N2CCN(C)CC2)n1`, the growth was -16.7% (active) in the experiment with SR leukemia; 3.87% (active) with RPMI-8226 leukemia; 55.4% in the experiment with OVCAR-8 ovarian; 73.9% with OVCAR-5 ovarian; 57% in the experiment on OVCAR-4 ovarian; 98% in the experiment on SK-OV-3 ovarian. The growth was 38.5% in the experiment on IGROV1 ovarian, 56.6% in the experiment on OVCAR-3 ovarian, 67.6% in the experiment on HS 578T breast and 59.8% in the experiment on NCI/ADR-RES ovarian.

As to `C=C1C(=O)O[C@H]2[C@H]1CC/C(Cn1cc(-c3ccc(OC)cc3)nn1)=C\CC[C@@]1(C)O[C@@H]21`, the growth in the experiment with SR leukemia was -10.8% (active); in the experiment with RPMI-8226 leukemia, -33.3% (active); in the experiment on OVCAR-8 ovarian, -51% (active); in the experiment on OVCAR-5 ovarian, 17.2%; in the experiment on OVCAR-4 ovarian, 27.4%; with SK-OV-3 ovarian, 120%. The growth with IGROV1 ovarian was -51.1% (active); in the experiment with OVCAR-3 ovarian, -83.9% (active); in the experiment on HS 578T breast it was 75.6%; in the experiment with NCI/ADR-RES ovarian it was 24.7%.

As to `Cc1ccc(Cc2cnc(NC(=O)/C=C/c3cccc(C)c3)s2)cc1`, the growth in the experiment on SR leukemia was 13.2%; in the experiment with RPMI-8226 leukemia, 3.37% (active); in the experiment with OVCAR-8 ovarian it was 21%; with OVCAR-5 ovarian, 20.9%; in the experiment on OVCAR-4 ovarian, 12.9%; in the experiment with SK-OV-3 ovarian, 15.7%. The growth in the experiment on IGROV1 ovarian was 18.3%; in the experiment on OVCAR-3 ovarian, -41.4% (active); with HS 578T breast, 6.83% (active); in the experiment with NCI/ADR-RES ovarian it was -36.5% (active).

In the case of `COC(=O)[C@]12CC[C@@H](C)[C@H](C)[C@@H]1C1=CC[C@@H]3[C@@]4(C)C[C@@H](O)OC[C@](C)(C=O)C4C(=O)C[C@@]3(C)[C@]1(C)CC2` (stereo not given in full), the growth in the experiment with SR leukemia is -14.3% (active); in the experiment with RPMI-8226 leukemia, -19.3% (active); in the experiment with OVCAR-8 ovarian it was -4.45% (active); with OVCAR-5 ovarian it was -10.5% (active); in the experiment with OVCAR-4 ovarian it was 18.5%; in the experiment with SK-OV-3 ovarian it was -0.332% (active). The growth in the experiment with IGROV1 ovarian was 14.7%; in the experiment on OVCAR-3 ovarian, -12% (active); with HS 578T breast, 16.8%; with NCI/ADR-RES ovarian, 10.9%.

For the compound `C=C(C)[C@@H]1CC[C@]2(c3nnc(-c4ccncc4)o3)CC[C@]3(C)[C@H](CC[C@@H]4[C@@]5(C)CCC(=O)NC(C)(C)[C@@H]5CC[C@]43C)[C@@H]12`, the growth in the experiment with SR leukemia was 78.3%; in the experiment with RPMI-8226 leukemia it was 81.4%; in the experiment with OVCAR-8 ovarian, 92.6%; in the experiment on OVCAR-5 ovarian it was 112%; in the experiment with OVCAR-4 ovarian, 89.5%; in the experiment on SK-OV-3 ovarian, 100%. Also, the growth with IGROV1 ovarian is 92.3%; in the experiment with OVCAR-3 ovarian it was 44.6%; in the experiment with HS 578T breast it was 95.8%; with NCI/ADR-RES ovarian it was 97.5%.

With `COc1ccc(O)c(-c2cc(-c3ccc(Cl)cc3)c(C#N)c(=O)[nH]2)c1`, the growth is 33.5% in the experiment with SR leukemia; 62.3% in the experiment on RPMI-8226 leukemia; 68.3% in the experiment with OVCAR-8 ovarian; 106% in the experiment on OVCAR-5 ovarian; 74.4% in the experiment on OVCAR-4 ovarian; 82.8% in the experiment with SK-OV-3 ovarian. The growth in the experiment with IGROV1 ovarian was 78.5%; in the experiment with OVCAR-3 ovarian it was 73.4%; in the experiment with HS 578T breast, 58.7%; with NCI/ADR-RES ovarian, 62.5%.

Take `COc1ccc(-c2cc(-c3cccs3)n(N=O)c(=O)c2C#N)cc1`: the growth was 114% in the experiment with SR leukemia; 88.4% in the experiment with RPMI-8226 leukemia; 97.4% with OVCAR-8 ovarian; 94.4% in the experiment with OVCAR-5 ovarian; 100% in the experiment on OVCAR-4 ovarian; 105% with SK-OV-3 ovarian. Further, the growth is 100% in the experiment with IGROV1 ovarian, 123% in the experiment on OVCAR-3 ovarian, 101% in the experiment on HS 578T breast and 102% in the experiment with NCI/ADR-RES ovarian.
